For 34 compounds, outcome results are on record in PubChem BioAssay (EPA / NIEHS).

Activity calls are given as the source filed them. The calls were made as follows: active = hit-call score of the fitted dose curve at least 0.9, where 1 is the maximum; inactive = score below 0.9.

A short description of the assay: ATG_M_19_CIS: Attagene CIS-FACTORIAL HepG2 Assay for M19 Transcription Factor (Internal Marker) (AID 2282939). The conditions noted are these: HepG2 Attagene CIS-FACTORIAL M19 internal marker reporter; actives raise or lower the signal. In a few lines: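 Internal marker readout, fitted in both directions against DMSO, from HepG2 cells carrying transfected cis-element reporter constructs; RT-PCR and capillary electrophoresis of reporter mRNA after 24 h exposure.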
As to `CC/C=C\CCOC(C)OCC` (centres undefined), the compound was classed as inactive. For `CCCCCCCCCCCCCCCCCC(=O)OCCCCCCCCCCCCCC(C)C` the value was “inactive”. With `CC(=N[Si](C)(C)C)O[Si](C)(C)C`, the compound was called inactive. For `c1ccc(Cc2ccccc2)cc1` the value was “inactive”; for `Cc1cc(N)n(-c2ccccc2)n1`, “inactive”. The value for `c1ccc(OCCOc2ccccc2)cc1` was “inactive”; that for `OCCCO` was “inactive”; that for `CCCCCC#CC(=O)OC` was “inactive”. As for `O=[N+]([O-])c1cc(N(CCO)CCO)ccc1NCCO`, the call was inactive. The value for `C=C(C)C(=O)OCCC[Si](OC)(OC)OC` was “inactive”. The value for `c1ccc2scnc2c1` was “inactive”; that for `CC12CCC(C1)C(C)(C)C2O` (centres undefined) was “inactive”. For `COc1ccc(OC)cc1` the value was “inactive”; for `CCCCCCOC(C)=O`, “inactive”. On to `CC(CO)c1ccccc1` (centres undefined), for which the compound was called inactive. The value for `CCCCCCCCCCCCOC(C)=O` was “inactive”; that for `CCCCC(CC)COCCO` (centres undefined) was “inactive”; that for `CC(C)CCOC(=O)CC(C)C` was “inactive”. The value for `CCOC(=O)CCCCCCCCC(=O)OCC` was “inactive”; that for `CCCCCC(=O)O[C@]1(C(C)=O)CC[C@H]2[C@@H]3CCC4=CC(=O)CC[C@]4(C)[C@H]3CC[C@@]21C` was “inactive”; that for `CN(C)c1ccc(C=O)cc1` was “inactive”. `CCOCC(C)O` (centres undefined): the call was inactive. Consider `COc1cc(OC)c2ccc(=O)oc2c1`, for which the call was inactive.

For `[Cl][Dy]([Cl])[Cl]`, the result was inactive. Regarding `O=C(O)CS`, the outcome was inactive. Regarding `CCC(CC)CO`, the compound was called inactive. With `CCCCCc1cccc(=O)o1`, the call was inactive. For `Cc1ccccc1S` the value was “inactive”; for `CCc1cccc(O)c1`, “inactive”. For the compound `CCC(C)(CCCC(C)C)OC(C)=O` (centres undefined), the compound was called inactive.

`CCC=C(C)C=O`: the outcome was inactive. In the case of `NC(=O)c1c(Cl)cccc1Cl`, the result was inactive. For `CC(O)CNCC(C)O` (centres undefined) the value was “inactive”. The value for `CC(C)Cc1ccc(C(C)C(=O)O)cc1` (centres undefined) was “inactive”.
